Measured values reported in PubChem BioAssay.
Calls of active or inactive are those of the source.

Tests used:
Albumin (Bos taurus) = Albumin (Bos taurus) (UniProt P02769); experiment: compounds binding labelled BSA control protein – biochemical, small-molecule microarray, Alexa647 label, 635/667 nm fluorescence, artefact control for SMM control protein annotation, profiling panel (AID 1118); conditions: BSA-A647 binding, fluorescence 635 nm, higher = more signal;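 further: score merges 667 nm emission intensity and signal-to-noise per printed compound spot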
Albumin (Bos taurus), sequence (P02769 whole entry, looked up): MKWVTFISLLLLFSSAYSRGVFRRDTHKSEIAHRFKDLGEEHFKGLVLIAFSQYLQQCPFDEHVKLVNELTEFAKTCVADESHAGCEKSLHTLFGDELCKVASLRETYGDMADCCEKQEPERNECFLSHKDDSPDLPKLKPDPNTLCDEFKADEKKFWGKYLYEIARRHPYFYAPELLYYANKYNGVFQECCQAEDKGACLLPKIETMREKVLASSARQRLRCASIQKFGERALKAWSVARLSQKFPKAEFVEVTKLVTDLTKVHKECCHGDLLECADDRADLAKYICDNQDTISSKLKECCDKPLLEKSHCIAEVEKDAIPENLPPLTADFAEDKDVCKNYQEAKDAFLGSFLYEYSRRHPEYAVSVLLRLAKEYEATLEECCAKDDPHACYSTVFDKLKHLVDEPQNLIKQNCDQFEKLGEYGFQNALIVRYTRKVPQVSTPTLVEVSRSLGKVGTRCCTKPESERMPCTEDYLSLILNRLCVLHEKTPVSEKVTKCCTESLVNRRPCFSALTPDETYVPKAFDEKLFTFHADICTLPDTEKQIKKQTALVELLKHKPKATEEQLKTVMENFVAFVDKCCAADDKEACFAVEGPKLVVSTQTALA

[1] = probe aXIP binding to arrayed compounds – biochemical, NeuroSMM set, 635/667 nm fluorescence, primary screen (AID 1119); conditions: small-molecule microarray, higher = more signal, called active from +8 up or from −8 down;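 further: probe is the protein aXip251-270 applied at 1 µg/mL to compound-printed slides; binding of probe to printed compounds measured as 667 nm fluorescence plus signal to noise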
[2] = probe aNOTCH3 binding on compound microarray – biochemical, small-molecule microarray, 635/667 nm fluorescence, primary screen (AID 1120); conditions: higher = more signal;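 further: probe is a biotin-tagged antibody raised against NOTCH3 rather than NOTCH3 protein; score merges spot fluorescence near 667 nm with spot signal to noise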
[3] = probe aNOTCH2 binding on compound microarray – biochemical, small-molecule microarray, 635/667 nm fluorescence, primary screen (AID 1121); conditions: higher = more signal;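 further: score merges feature fluorescence read at 667 nm with its signal to noise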
[4] = target: Carbonic anhydrase 2 (Homo sapiens) (UniProt P00918); experiment: compounds binding carbonic anhydrase 2 – biochemical, small-molecule microarray, Alexa647-labelled CAII, profiling panel (AID 1122); conditions: CAII-A647 binding fluorescence, higher = more signal
[5] = COS7 lysate on small-molecule microarray, probe aHis, 635 nm (AID 1123); conditions: COS7 cell lysate, fluorescence, higher = more signal;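 further: z-score combines 667nm fluorescence intensity with signal-to-noise per printed compound spot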
[6] = probe aLAP1 signal on lysate-treated microarray – cell lysate, small-molecule microarray, COS7 lysate, primary screen (AID 1124); conditions: probe aLAP1, fluorescence, higher = more signal;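 further: lysate comes from COS7 cells expressing LAP1 and is applied at 0.3 µg/mL; score merges spot fluorescence near 667 nm with signal-to-noise over triplicate slides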
Sam68 (KHDRBS1) = experiment: compounds binding KHDRBS1 protein – biochemical, small-molecule microarray, 635 nm fluorescence, primary screen (AID 1125); conditions: higher = more signal;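 further: score merges 667 nm channel intensity with signal to noise over triplicate slides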
[7] = system: Chordin-like protein 2 (CHRDL2); experiment: compounds binding chordin-like 2 – biochemical, small-molecule microarray, 635 nm fluorescence, primary screen (AID 1126); conditions: fluorescence 635 nm, higher = more signal;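 further: printed compound slides probed with Chrdl2 protein at 4 µg/mL for 1 h at 4 C; score merges 667 nm emission intensity with signal to noise over three replicate slides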
[8] = target: Concanavalin-A (Canavalia ensiformis) (UniProt P02866); experiment: compounds binding concanavalin A lectin – biochemical, small-molecule microarray, Alexa647 label, 635 nm, artefact control for SMM control protein annotation, primary screen (AID 1127); conditions: ConA-A647 binding fluorescence, higher = more signal;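 further: z combines 667 nm emission intensity with signal-to-noise across three replicate slides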
Concanavalin-A (Canavalia ensiformis), sequence (P02866 whole entry, looked up): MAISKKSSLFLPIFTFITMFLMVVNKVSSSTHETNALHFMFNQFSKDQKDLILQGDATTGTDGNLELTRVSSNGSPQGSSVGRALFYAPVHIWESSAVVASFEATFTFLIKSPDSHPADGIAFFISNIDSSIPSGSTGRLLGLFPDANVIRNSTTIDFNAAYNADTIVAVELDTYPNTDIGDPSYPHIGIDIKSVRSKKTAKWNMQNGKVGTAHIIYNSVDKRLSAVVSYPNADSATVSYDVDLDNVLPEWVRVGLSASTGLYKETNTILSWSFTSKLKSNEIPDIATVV

[9] = compounds binding Alexa647 anti-His antibody – biochemical, small-molecule microarray, 635 nm fluorescence, artefact control for SMM control protein annotation, primary screen (AID 1128); conditions: higher = more signal;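 further: score merges feature fluorescence with signal-to-noise for each printed compound spot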
[10] = system: Human papillomavirus type 1a E7 protein (residues 1-88); experiment: HPV1a E7 small-molecule binders, primary screen, biochemical, small-molecule microarray, residues 1-88, 635 nm (AID 1129); conditions: small-molecule microarray binding, fluorescence 635 nm; higher = more signal
[11] = target: Focal adhesion kinase 1 (Homo sapiens) (UniProt Q05397); experiment: PTK2 protein binding on printed compound slides – biochemical, small-molecule microarray, 635/667 nm fluorescence, BSA, DTT, primary screen (AID 1130); conditions: 635 nm fluorescence, higher = more signal;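 further: composite of spot emission at 667 nm and signal to noise over triplicate slides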
Focal adhesion kinase 1 (Homo sapiens), sequence (Q05397 whole entry, looked up): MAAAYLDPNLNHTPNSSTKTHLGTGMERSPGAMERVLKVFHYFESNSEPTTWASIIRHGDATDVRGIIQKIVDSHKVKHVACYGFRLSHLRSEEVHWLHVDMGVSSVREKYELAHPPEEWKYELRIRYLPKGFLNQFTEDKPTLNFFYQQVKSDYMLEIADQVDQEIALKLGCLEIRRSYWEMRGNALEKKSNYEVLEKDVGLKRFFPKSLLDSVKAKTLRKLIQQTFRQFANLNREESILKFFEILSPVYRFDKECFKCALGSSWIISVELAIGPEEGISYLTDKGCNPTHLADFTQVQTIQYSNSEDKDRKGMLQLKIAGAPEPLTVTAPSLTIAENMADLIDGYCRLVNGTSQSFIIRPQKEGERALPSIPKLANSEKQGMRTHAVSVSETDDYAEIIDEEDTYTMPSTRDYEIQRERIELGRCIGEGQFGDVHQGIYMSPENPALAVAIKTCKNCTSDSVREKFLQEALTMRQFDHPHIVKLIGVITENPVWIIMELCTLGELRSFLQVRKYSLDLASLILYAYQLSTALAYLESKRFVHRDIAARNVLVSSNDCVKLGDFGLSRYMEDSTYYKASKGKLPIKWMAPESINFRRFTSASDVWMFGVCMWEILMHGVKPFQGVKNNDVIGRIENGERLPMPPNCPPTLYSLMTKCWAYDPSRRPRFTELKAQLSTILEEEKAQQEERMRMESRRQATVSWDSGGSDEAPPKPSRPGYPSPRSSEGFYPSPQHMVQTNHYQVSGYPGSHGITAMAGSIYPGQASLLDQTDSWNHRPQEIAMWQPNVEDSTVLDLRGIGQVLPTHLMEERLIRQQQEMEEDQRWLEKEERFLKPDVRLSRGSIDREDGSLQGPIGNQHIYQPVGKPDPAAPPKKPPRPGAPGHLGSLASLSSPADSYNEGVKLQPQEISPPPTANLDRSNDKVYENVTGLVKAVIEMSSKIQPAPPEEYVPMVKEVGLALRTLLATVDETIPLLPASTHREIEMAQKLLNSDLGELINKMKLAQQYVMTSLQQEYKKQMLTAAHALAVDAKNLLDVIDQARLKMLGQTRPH

[12] = system: Fibrinogen (Alexa647-labelled); experiment: Alexa647-fibrinogen binding to printed small molecules – biochemical, small-molecule microarray, 635/667 nm fluorescence, artefact control for SMM control-protein annotation, profiling panel (AID 1131); conditions: fibrinogen-A647 binding fluorescence, higher = more signal;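 further: z-score merges 667 nm fluorescence with per-spot signal-to-noise over triplicate slides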
[13] = target: Follistatin (Homo sapiens) (UniProt P19883); experiment: FST protein binding to printed compounds – biochemical, small-molecule microarray, 635/667 nm fluorescence, primary screen (AID 1132); conditions: 635 nm fluorescence, higher = more signal
Follistatin (Homo sapiens), sequence (P19883 whole entry, looked up): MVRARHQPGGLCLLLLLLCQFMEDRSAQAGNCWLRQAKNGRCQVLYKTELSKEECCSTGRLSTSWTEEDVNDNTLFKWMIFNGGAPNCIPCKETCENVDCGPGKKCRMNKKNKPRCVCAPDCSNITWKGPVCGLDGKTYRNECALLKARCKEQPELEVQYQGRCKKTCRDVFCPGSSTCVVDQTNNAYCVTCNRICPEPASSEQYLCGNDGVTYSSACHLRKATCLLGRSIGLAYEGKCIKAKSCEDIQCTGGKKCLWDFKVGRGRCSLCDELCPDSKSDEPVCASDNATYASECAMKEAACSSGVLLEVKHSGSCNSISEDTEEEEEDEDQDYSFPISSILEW

[14] = target: Fibroblast growth factor 2 (Homo sapiens) (UniProt P09038); experiment: basic fibroblast growth factor binding to printed compounds – biochemical, small-molecule microarray, 635/667 nm fluorescence, primary screen (AID 1133); conditions: FGF2, fluorescence 635/667, higher = more signal
Fibroblast growth factor 2 (Homo sapiens), sequence (P09038 whole entry, looked up): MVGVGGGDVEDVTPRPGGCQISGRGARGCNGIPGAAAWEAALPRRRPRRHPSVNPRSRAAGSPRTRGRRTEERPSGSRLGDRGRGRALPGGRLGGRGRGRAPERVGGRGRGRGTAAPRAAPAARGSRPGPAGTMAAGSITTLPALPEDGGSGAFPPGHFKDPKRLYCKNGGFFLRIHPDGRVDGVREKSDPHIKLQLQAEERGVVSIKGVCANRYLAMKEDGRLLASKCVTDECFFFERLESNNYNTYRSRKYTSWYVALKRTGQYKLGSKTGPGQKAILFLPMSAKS

[15] = JC-1 mitochondrial potential readout, lung cancer cells – cell-based, A549, JC-1 fluorescence, basal, 24 h, 100 nL, profiling panel (AID 1138); conditions: higher = more signal;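 further: A549 lung adenocarcinoma cells under basal conditions with no added stimulus; test concentration not given here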
Lefty1 = Lefty1 protein binding to printed compounds – biochemical, small-molecule microarray, 635/667 nm fluorescence, primary screen (AID 1139); conditions: fluorescence 635/667, higher = more signal
[16] = system: wheat germ agglutinin (Triticum aestivum), Alexa647-labelled; experiment: Alexa647-WGA lectin binding to printed small molecules – biochemical, small-molecule microarray, 635/667 nm fluorescence, artefact control for SMM control-protein annotation, profiling panel (AID 1140); conditions: WGA-A647 binding, 635 nm fluorescence, higher = more signal;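 further: score merges 667 nm feature emission with signal to noise over triplicate slides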
[17] = target: Luciferin 4-monooxygenase (Photinus pyralis) (UniProt P08659); experiment: inhibition of purified Photinus pyralis luciferase – biochemical, luminescence, purified enzyme, 2006 set, primary screen (AID 1141); conditions: purified firefly luciferase, SteadyGlo luminescence, 30 min; higher = more signal, called active from +8 up or from −8 down;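 further: cell-free assay with purified firefly luciferase at 100 ng per well in PBS; test concentration not given here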
Luciferin 4-monooxygenase (Photinus pyralis), sequence (P08659 whole entry, looked up): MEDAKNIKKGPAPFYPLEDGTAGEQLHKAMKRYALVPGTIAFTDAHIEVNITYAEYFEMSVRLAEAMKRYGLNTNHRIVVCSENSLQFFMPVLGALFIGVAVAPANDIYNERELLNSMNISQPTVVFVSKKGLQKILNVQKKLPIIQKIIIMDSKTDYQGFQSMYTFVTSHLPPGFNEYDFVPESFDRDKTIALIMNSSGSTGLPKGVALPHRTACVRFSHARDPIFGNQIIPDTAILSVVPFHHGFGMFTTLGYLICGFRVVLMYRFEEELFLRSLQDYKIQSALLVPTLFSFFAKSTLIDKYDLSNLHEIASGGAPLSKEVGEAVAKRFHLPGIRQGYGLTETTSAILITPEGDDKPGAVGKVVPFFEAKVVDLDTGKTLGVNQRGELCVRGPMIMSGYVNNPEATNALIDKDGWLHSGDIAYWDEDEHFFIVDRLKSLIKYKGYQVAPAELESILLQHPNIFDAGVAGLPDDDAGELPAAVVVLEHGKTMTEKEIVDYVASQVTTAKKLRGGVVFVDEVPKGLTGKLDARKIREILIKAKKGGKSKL

Row | SMILES | composite z-score (Albumin (Bos taurus)) | composite Z-score [1] | composite z-score [2] | composite z-score [3] | composite z-score [4] | composite z-score [5] | composite z-score [6] | composite z-score (Sam68 (KHDRBS1)) | composite z-score [7] | composite z-score [8] | composite z-score [9] | composite z-score [10] | composite z-score [11] | composite z-score [12] | composite z-score [13] | composite z-score [14] | z-score [15] | composite z-score (Lefty1) | composite z-score [16] | z-score [17]
1 | O=C1OCCC=C[C@H]2OC34C=CCN(Cn5nnc6ccccc65)C(=O)[C@H]3N(CCCCCCO)C(=O)[C@@H]4C12 (stereo not given in full) | -0.587 | 0.688 (inactive) | -0.429 | -0.0532 | 0.875 | -0.591 | 0.755 | -0.365 | -1.31 | -0.718 | -0.832 | -0.48 | -0.235 | -0.907 | -1.29 | -1.24 | 0.324 | -1.28 | -1.07 | -0.718 (inactive)
2 | CO[C@H]1O[C@H](CO)[C@@H](OC(=O)Nc2ccccc2-c2ccccc2)[C@H](OC(=O)Nc2ccc3c(c2)OCO3)[C@H]1OC(=O)Nc1ccc2c(c1)OCO2 | 0.902 | 0.806 (inactive) | 0.211 | -0.103 | 0.498 | 2.8 | 1.11 | 1.31 | 0.454 | 1.06 | 1.02 | 1.24 | 1.11 | 0.941 | 1.23 | 0.993 | -0.499 | 0.63 | 1.1 | -6.15 (inactive)
3 | COC(=O)[C@@]1(Cc2ccc(OC)cc2)[C@H]2c3cc(C(=O)N4CCCC4)n(Cc4c(-c5ccccc5)noc4C)c3C[C@H]2CN1C(=O)c1ccccc1 | 0.634 | 0.216 (inactive) | 0.576 | 0.251 | 0.446 | 3.24 | 0.214 | 1.35 | -0.748 | 0.978 | 1.45 | 1.27 | 0.372 | 0.695 | 0.699 | -0.298 | -0.608 | 0.0669 | 0.539 | 2.05 (inactive)
4 | C[N+](C)(C)CCCCCCNC(=O)[C@H]1C[C@H]2C(=O)N[C@@H](Cc3ccccc3)C(=O)N2[C@H]1c1ccc(O)cc1 | -0.459 | -0.505 (inactive) | -0.0471 | -0.137 | 0.4 | 1.05 | 0.0686 | 0.479 | 1.37 | 0.547 | 1.32 | 0.0251 | -0.208 | -0.222 | 1.34 | 0.916 | 0.0402 | 1.34 | 0.112 | -0.555 (inactive)
5 | O=C1O[C@H](c2ccccc2)[C@H](c2ccccc2)N2[C@H]1[C@@H](C(=O)Nc1nc3ccccc3s1)[C@]1(C(=O)Nc3ccc(C#CCCO)cc31)[C@H]2c1ccc(O)cc1 | 0.497 | -0.0959 (inactive) | 0.199 | -0.156 | 0.5 | 1.75 | 0.278 | 1.02 | 0.172 | 1.16 | 0.917 | 1.18 | 0.306 | 0.982 | 1.26 | 0.585 | -2.34 | 1.23 | 1.1 | 0.198 (inactive)
6 | CCCCCCc1nc(C2CC2)cc2c1[Si](C(C)C)(C(C)C)O[C@H]2c1ccccc1 | -0.948 | -0.228 (inactive) | -0.0647 | -0.126 | -0.324 | -0.724 | 0.649 | -0.698 | 0.21 | 0.327 | -0.523 | -0.873 | 0.0181 | -0.675 | 0.0915 | 0.248 | -0.911 | 1.05 | -0.127 | 0.747 (inactive)
7 | COc1ccccc1CN1C(=O)c2ccccc2[C@@]2(Cc3ccccc3N(CC(F)(F)F)C2=O)[C@@H]1c1ccc(CO)cc1 | -0.826 | -0.137 (inactive) | -0.251 | 0.156 | 0.757 | 0.384 | 2.4 | 0.707 | 1.03 | 0.331 | -0.0478 | 0.232 | 0.205 | 0.049 | 0.666 | 0.731 | -0.0896 | 0.292 | -0.0716 | 0.962 (inactive)
8 | CC(C)C[C@@H]1NC(=O)[C@@H]2C[C@H](C(=O)NCCCCN(C)C)[C@H](c3cccc(OCCO)c3)N2C1=O | 0.434 | 0.157 (inactive) | -0.245 | -0.132 | 0.466 | 1.63 | 0.613 | 0.505 | 0.175 | 0.129 | -0.421 | -0.46 | 0.392 | -1.81 | 0.787 | 0.549 | -0.57 | 0.24 | 0.779 | 0.857 (inactive)
9 | COCCOC(=O)N1C(=O)[C@@]2(c3cc(C#CC4=CCCCC4)ccc31)[C@H](c1ccc(OCCO)cc1)N1[C@H](c3ccccc3)[C@H](c3ccccc3)OC(=O)[C@H]1[C@@H]2C(=O)N1CCN(c2ncccn2)CC1 | 0.737 | -0.648 (inactive) | 0.0596 | -0.158 | 0.425 | 0.477 | 0.677 | 1.31 | 0.48 | 0.713 | 0.433 | 1.15 | 0.067 | 0.574 | 1.29 | 0.692 | -1.27 | 0.853 | 0.5 | -2.01 (inactive)
10 | O=C1O[C@H](c2ccccc2)[C@H](c2ccccc2)N2[C@H]1[C@@H](C(=O)N1CCN(c3ncccn3)CC1)[C@]1(C(=O)Nc3ccc(C#CC4(O)CCCCCC4)cc31)[C@H]2c1ccc(OCCO)cc1 | 0.0591 | 6.42 (inactive) | 1.39 | 0.606 | 0.62 | 3.46 | 1.61 | 1.29 | 1.41 | 1.1 | 1.14 | 1.23 | 1.03 | 0.966 | 1.27 | 1.48 | -1.46 | 1.38 | 1.03 | -1.2 (inactive)
11 | CN(C)C(=O)C1N=C(c2ccc(OCCCO)cc2)N(c2ccccc2)O1 (stereo not given) | 0.0877 | 0.794 (inactive) | 0.147 | 0.0674 | 0.846 | 1.15 | 0.502 | 1.32 | 0.267 | 0.988 | 1.33 | 1.13 | 0.268 | 0.598 | 1.35 | 1.8 | 0.936 | 1.29 | 0.586 | -14.9 (active)
